Source: PubChem BioAssay AID624133 (Broad Institute, 2012)
Among all 1,600 compounds or so, about 1,300 (81%) were called active. The rule behind the calls is not given here. The set was probably picked from earlier hits. Not all results are given here. Measured potencies and affinities stand elsewhere.

Assay: control 3'UTR Renilla luciferase suppression, dose response, counter-screen for Shn3 inhibitor project, cell-based, Clone20-Shn3RL, cherry-picked (AID 624133);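 note: 0% = neutral control wells and -100% = positive control wells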
Settings: Clone20-Shn3RL cells, Renilla luciferase luminescence, 24 h; at 35 µM (top of the series) unless noted
Work on `Cc1ccccc1NC(=O)CSc1nc2ccccc2c(=O)n1C` yielded an activity change, negative = inhibition of 10%. Work on `COc1ccc(N2C(=O)C(CC(=O)Nc3ccccc3)N(Cc3ccc(OC)c(OC)c3)C2=O)cc1` (stereo unspecified) yielded an activity change, negative = inhibition of 84.7%. With `CCCCC[C@H]1CN(Cc2ccc(OC)cc2)C(=O)[C@@H]1CC(=O)NCc1ccccc1` the activity change, negative = inhibition was 196%. For `COCCn1c(C)cc(C2=NNC(=NC3CC3)SC2)c1C`, the activity change, negative = inhibition was 10%. Compound `Cc1ccc(S(=O)(=O)Nc2cccc3ncccc23)s1` has an activity change, negative = inhibition of -66.7%. `COc1ccc(NS(=O)(=O)c2ccc(OC)c(N(C)S(=O)(=O)c3ccc(Cl)cc3)c2)cc1` gave an activity change, negative = inhibition of -58.3%. `Cc1nc(SCC(=O)Nc2nc3ccccc3s2)c(C#N)c(C)c1C` gave an activity change, negative = inhibition of -8.33%. `Cc1ccc(NC(=O)c2cc3ccccc3oc2=O)cc1S(=O)(=O)N(C)C` showed an activity change, negative = inhibition of 45.2%. Compound `Cc1cccc(C)c1NC(=O)CN(C)C(=O)c1cc(S(=O)(=O)N(C)C)ccc1N1CCCC1` has an activity change, negative = inhibition of 41.7%. `Cc1nc2ncnn2c(C)c1Cc1cccc(F)c1` showed an activity change, negative = inhibition of 25%. In the case of `Cn1cc(CN(CCO)Cc2cccs2)c(-c2cccc(Cl)c2)n1`, the activity change, negative = inhibition is reported as 16.7%. Work on `COc1ccc(C(=O)Cn2c(C(=O)/C=C/c3ccccc3)nc3ccccc32)cc1` yielded an activity change, negative = inhibition of 170%. `COc1ccc(OCc2cccc(C(=O)O)c2)cc1` showed an activity change, negative = inhibition of 107%. In the case of `O=C(O)c1cccc(COc2ccccc2Cl)c1`, the activity change, negative = inhibition is reported as -10%. For `Oc1c(C(c2cccs2)N2CCC3(CC2)OCCO3)sc2ncnn12` (stereo unspecified), the activity change, negative = inhibition was 151%. For `COC(=O)[C@@]12CCCN1[C@H](c1ccc(-c3ccc(OC)cc3)cc1)[C@@H]1C(=O)N(C)C(=O)[C@@H]12`, the activity change, negative = inhibition was 47.2%. With `CCN1C(=O)[C@H]2[C@@H](c3ccc(-c4ccc(OC)cc4)cc3)N3CCC[C@@]3(C(=O)OC)[C@H]2C1=O` the activity change, negative = inhibition was -39.3%. For `CCCCN1CC(COCc2ccccc2)Oc2cccc(Oc3ccc(C)cc3)c2S1(=O)=O` (stereo unspecified), the activity change, negative = inhibition was 130%. Work on `CCCCN1CC(COCc2ccccc2)Oc2cccc(Oc3cc(C)c(C)c(C)c3)c2S1(=O)=O` (stereo unspecified) yielded an activity change, negative = inhibition of 300%. Compound `COC(=O)c1ccccc1NC(=S)N(Cc1ccc2c(c1)OCO2)Cc1cc2cc(OC)ccc2[nH]c1=O` has an activity change, negative = inhibition of 200%. Work on `O=C1S/C(=C\c2ccc(N3CCOCC3)o2)C(=O)N1Cc1c(F)cccc1Cl` yielded an activity change, negative = inhibition of 400%. Compound `Cc1cc(C)n(-c2cc(-n3nc(C)cc3C)ncn2)n1` has an activity change, negative = inhibition of 2.38%. Compound `C[C@@H]1CN([C@H](C)CO)C(=O)c2cc(Br)cnc2O[C@H]1CN(C)C(=O)Cc1ccncc1` has an activity change, negative = inhibition of 83.3%. Compound `CN1OC[C@@H]2CN[C@H](c3ccc(-c4cc5ccccc5o4)cc3)C[C@@H]21` has an activity change, negative = inhibition of -25%. `CN(CC(=O)Nc1cc(S(=O)(=O)N2CCCC2)ccc1Cl)Cc1ccc2c(c1)OCO2` showed an activity change, negative = inhibition of 87.5%. In the case of `CC(C)(C)OC(=O)NCc1ccc(CNC(=O)c2nc[nH]c2C(=O)NCc2ccc(CNC(=O)OC(C)(C)C)cc2)cc1`, the activity change, negative = inhibition is reported as 208%.
